One assay concerns ICS. As to the kind of experiment: qHTS profiling for inhibitors of Plasmodium falciparum proliferation (AID 504749). Note: nearly all actives have a fitted effect of over 60% in size. Note: potency is the fitted concentration of half-maximal effect. To be noted: P. falciparum in erythrocytes, SYBR Green DNA, 72 h; series mostly up to 28.7 µM. An outline of the steps:
(§1)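 SYBR Green fluorescence (ex 485 nm, em 535 nm) reports parasite DNA after 72 h compound exposure of infected red cells at 0.3% parasitemia, 2.5% hematocrit; signal normalized to 0.29 uM artemisinin and vehicle wells.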
A general note: Quantitative high-throughput screening tests each substance at several concentrations.

The test system of the next assay is N140. The assay is described as above. To be noted: P. falciparum in erythrocytes, SYBR Green DNA, 72 h; series mostly up to 28.7 µM. Put shortly:
as §1

A further assay has as its system P93_24. Described as above. Conditions: P. falciparum in erythrocytes, SYBR Green DNA, 72 h; series mostly up to 28.7 µM. An outline of the steps: as §1
For a further assay, the system named is P94_40. Described as above. Conditions: P. falciparum in erythrocytes, SYBR Green DNA, 72 h; series mostly up to 28.7 µM. Put shortly: as §1
The next assay deals with PAD. The description is as above. Conditions: P. falciparum in erythrocytes, SYBR Green DNA, 72 h; series mostly up to 28.7 µM. Put shortly: as §1
The test system of another assay is PC15. The description is as above. Conditions: P. falciparum in erythrocytes, SYBR Green DNA, 72 h; series mostly up to 28.7 µM. An outline of the steps:
as §1

The next assay concerns PC26. The assay is described as above. Conditions: P. falciparum in erythrocytes, SYBR Green DNA, 72 h; series mostly up to 28.7 µM. An outline of the steps: as §1
The subject of the next assay is SC27B. Described as above. Conditions: P. falciparum in erythrocytes, SYBR Green DNA, 72 h; series mostly up to 28.7 µM. Put shortly: as §1
A further assay deals with TAB109. The assay is described as above. To be noted: P. falciparum in erythrocytes, SYBR Green DNA, 72 h; series mostly up to 28.7 µM. An outline of the steps: as §1
In another assay the test system is TAB113. The assay is described as above. Conditions: P. falciparum in erythrocytes, SYBR Green DNA, 72 h; series mostly up to 28.7 µM. An outline of the steps:
as §1

The next assay relates to TAB165. The assay is described as above. To be noted: P. falciparum in erythrocytes, SYBR Green DNA, 72 h; series mostly up to 28.7 µM. An outline of the steps: as §1
The test system of a further assay is W2. The description is as above. Conditions: P. falciparum in erythrocytes, SYBR Green DNA, 72 h; series mostly up to 28.7 µM. An outline of the steps: as §1
Another assay relates to JCK. The assay is described as above. Conditions: P. falciparum in erythrocytes, SYBR Green DNA, 72 h; series mostly up to 28.7 µM. An outline of the steps:
as §1

Another assay concerns PC49. Described as above. To be noted: P. falciparum in erythrocytes, SYBR Green DNA, 72 h; series mostly up to 28.7 µM. Put shortly: as §1
For assay [1], the target named is Nuclear receptor subfamily 1 group I member 2 (Rattus norvegicus) (UniProt Q9R1A7). Description: qHTS assay for small molecule activators of the rat pregnane X receptor (rPXR) signaling pathway (AID 651751; call rule not given here; note: 0% is about no effect). To be noted: rPXR reporter cells, luciferase (One-Glo), 24 h.
The nature of assay [2]: qHTS assay to identify inhibitors of the type 1 interferon - major histocompatibility complex class I in skeletal muscle: Counter screen cell viability and HiBit confirmation (AID 1347412). For activity change, negative = inhibition: % is set by controls: 0 for no effect and ±100 for the full control effect. For all read-outs here: nearly all actives have a fitted effect of over 60% in size. Note: potency is the fitted concentration of half-maximal effect. Conditions: iHSKM muscle cells + IFN-b, HiBiT or CellTiter-Glo, 24 h; for activity change, negative = inhibition: at 45.9 µM (top of the series). Put shortly: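 CRISPR HLA-B*08:01-HiBit immortalized human myoblasts (C25cl48) stimulated with 4 ng/ml IFN-beta and compounds (12-point 1:3, top 46 uM final) for 24 h at 37 C. Duplicate plates read by HiBit lytic luminescence or CellTiter Glo ATP.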

Assay [3] can be described thus: qHTS assay for small molecule activators of the human pregnane X receptor (PXR) signaling pathway (AID 720659; call rule not given here; note: 0% is about no effect).

The source of these data is PubChem BioAssay (NCATS).

A number with no mark means an inactive call. Inconclusive results are not listed. Calls of active or inactive are those of the source. Unless noted, calls come from the whole dose curve; as a rule, active = well fitted curve in the direction sought with a large enough effect; inconclusive = small, poorly fitted or top-dose-only effect, or another doubt; inactive = no such curve, though single readings can be large; an effect the other way counts as inactive or inconclusive.

Chain of Nuclear receptor subfamily 1 group I member 2 (Rattus norvegicus) (Q9R1A7 whole entry, looked up): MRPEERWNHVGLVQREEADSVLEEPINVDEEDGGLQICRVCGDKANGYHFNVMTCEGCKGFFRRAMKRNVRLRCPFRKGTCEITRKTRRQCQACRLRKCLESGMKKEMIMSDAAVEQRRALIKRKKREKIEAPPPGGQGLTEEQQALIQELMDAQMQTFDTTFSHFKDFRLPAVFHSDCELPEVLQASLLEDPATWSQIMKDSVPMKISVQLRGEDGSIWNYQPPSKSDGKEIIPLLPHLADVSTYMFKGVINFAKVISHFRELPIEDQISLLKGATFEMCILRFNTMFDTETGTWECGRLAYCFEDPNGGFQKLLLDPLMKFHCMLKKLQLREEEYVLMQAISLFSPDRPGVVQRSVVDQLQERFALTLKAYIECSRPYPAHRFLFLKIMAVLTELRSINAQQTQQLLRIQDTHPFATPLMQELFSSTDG

Consider `c1ccc(C2CN3CCSC3=N2)cc1` (configuration not stated), for which the Potency is 1.26 µM (active) in the assay on ICS; 3.98 µM (active) in the assay with N140; 2.82 µM (active) in the assay with P93_24; 3.55 µM (active) with P94_40; 7.94 µM (active) with PAD; 2.82 µM (active) in the assay on PC15. Also, the Potency was 15.1 µM (active) in the assay on PC26; 10 µM (active) in the assay with SC27B; 4.47 µM (active) in the assay on TAB109; 11.2 µM (active) in the assay with TAB113; 5.01 µM (active) with TAB165; 1.51 µM (active) in the assay with W2.

On to `CC(O)C(O)[C@H]1CNc2nc(N)[nH]c(=O)c2N1` (some centres not stated), for which the Potency result in the assay on ICS, in the assay with N140, with P93_24, in the assay on P94_40, in the assay on PAD and in the assay on PC15 was “inactive” in each case. Further, the Potency entry in the assay with PC26, in the assay with PC49, in the assay with SC27B, in the assay on TAB109, with TAB113 and in the assay with TAB165 was “inactive” each time. Moreover, the Potency result in the assay on W2 was “inactive”. For the same compound, the outcome in the assay with JCK was inactive.

As for `CCCc1c(OCCCOc2ccc(OCC(=O)O)cc2)ccc(C(C)=O)c1O`, in assay [1], the max response was -1.22%.

Regarding `CC[n+]1c(/C=C/C=C2/N(C)c3ccccc3C2(C)C)sc2ccccc21`, the values for the Potency in assay [2] (HiBiT) and in assay [2] (Viability) were 7.01 µM (active) and 9.91 µM (active), respectively.

Regarding `O=c1[nH]c2cc(Cl)ccc2c(O)c1-c1ccc(Oc2ccccc2)cc1`, in [2] (HiBiT), the Potency was 5.57 µM (active). Further, the activity change, negative = inhibition in assay [2] (Viability) was -0.671%.

Take `CCCc1c(-c2ccc(O)cc2)nn(-c2ccc(O)cc2)c1-c1ccc(O)cc1`: the max response in [1] was -3.52%. Further, the outcome in assay [3] was inactive.

As for `CCCCCCCCCCCCCCSCC(=O)O`, the max response in assay [1] is 5.54%. In assay [3], the call was inactive.

As to `CN1C2CCC1CC(OC(c1ccccc1)c1ccccc1)C2` (configuration not stated), the Potency in the assay with ICS is 0.178 µM (active); in the assay on PC49, 2 µM (active); in the assay with W2, 1.51 µM (active). Moreover, in the assay with JCK, the outcome was inactive. Moreover, the Potency entry with N140, with SC27B and in the assay on TAB113 was “inactive” each time.

Take `O=C1Cc2c([nH]c3ccc(Br)cc23)-c2ccccc2N1`: in [2] (HiBiT), the Potency was 15.7 µM (active). In addition, in [2] (Viability), the activity change, negative = inhibition was -21.6%.

For the compound `NC(=O)c1ccccc1`, the max response in [1] is -1.26%. In [3], the compound was classed as inactive.

`CC(C)NC[C@H](O)COc1ccc(CC(N)=O)cc1`: the Potency result in the assay with ICS, in the assay on N140, in the assay on P94_40, in the assay with PAD, with PC15 and in the assay with PC26 was “inactive” in each case. The Potency result in the assay on PC49, with SC27B, in the assay with TAB109, with TAB113, in the assay with TAB165 and in the assay on W2 was “inactive” throughout. The outcome with JCK was inactive.

Regarding `C/C(=C\c1ccc(C(=O)O)cc1)c1ccc2c(c1)C(C)(C)CCC2(C)C`, the max response in assay [1] is 1.8%.

As to `Brc1c(Br)c(Br)c2[nH]cnc2c1Br`, the Potency in assay [2] (HiBiT) is 14 µM (active). The activity change, negative = inhibition in assay [2] (Viability) was 3.14%.

For `CCCCCCCCCCCCCCCCCCOC[C@H](COP(=O)([O-])OCC[N+](C)(C)C)OC`, the Potency result in the assay on ICS, in the assay on N140, with P93_24, with P94_40, in the assay on PAD and with PC15 was “inactive” throughout. Moreover, the Potency result with PC49, in the assay on SC27B, in the assay with TAB109, in the assay on TAB113, with TAB165 and in the assay on W2 was “inactive” throughout. The compound was called inactive with JCK.

In the case of `C=C1C(=O)O[C@@H]2[C@H]3O[C@]3(C)CCC=C(C)CC[C@@H]12`, in assay [2] (HiBiT), the Potency is 8.83 µM (active). Also, the activity change, negative = inhibition in assay [2] (Viability) is 52.5%.

As for `CCCCCCCCCCCCCCC[C@H](O)[C@H](N)CO`, in the assay with JCK, the compound was called inactive. Further, the Potency entry in the assay on N140, in the assay with P93_24, in the assay with P94_40, in the assay with PAD, in the assay on PC15 and in the assay with PC26 was “inactive” throughout. The Potency entry in the assay with PC49, with SC27B, in the assay with TAB109, with TAB113, in the assay with TAB165 and in the assay with W2 was “inactive” throughout.

Consider `CC(=O)C(C)=O`, for which, in assay [1], the max response is -4.56%. Also, in assay [3], the result was inactive.
